These results are taken from PubChem BioAssay AID2284323 (EPA ToxCast).

The source made the active and inactive calls. How the source made its calls: active means hit-call score of the fitted dose curve at least 0.9, where 1 is the maximum; inactive means score below 0.9.

The assay deals with NCBI gene 447152. The assay can be described thus: CCTE_GLTED_xIYD: CCTE's Xenopus Iodotyrosine Deiodinase (xIYD) Inhibition Assay, Great Lakes Toxicology and Ecology Division (GLTED) Lab. The method, then: CCTE_GLTED_xIYD is a cell-free, single-readout assay that uses Xenopus (frog) iodotyrosine deiodinase (xIYD) enzyme from liver microsomes. Assay is based on iodide release measured by the Sandell-Kolthoff method and is run in 96-well plate format with assay plates run in triplicate (n=3) with measurements taken at 3 hours after chemical dosing. Platewise-normalization was used based on positive control (3-Nitro-L-tyrosine, MNT) and negative/solvent controls (DMSO, NaOH).CCTE_GLTED_xIYD is the assay component measured from the CCTE_GLTED_xIYD assay. It measures substrate involved in regulation of catalytic activity using spectrophotometry. The assay measures the deiodination activity of Xenopus (frog) IYD on the substrate monoiodotyrosine (MIT). After 3h incubation of substrate, enzyme, and test chemical, the components are applied to a 96-well Dowex column. Free iodide is not retained by the column and is separated from interfering assay components. The free iodide is measured by the Sandell-Kolthoff reaction in which the rate of reduction of cerium (Ce+4 to Ce+3) by arsenic (As+3 to As+5) is increased by the presence of iodide. This is observed as the loss of yellow color in the reaction and the quantified by the change in absorbance at 420 nm. The change in reaction rate is proportional to the amount of iodide present.Data from the assay component CCTE_GLTED_xIYD was analyzed at the assay endpoint CCTE_GLTED_xIYD in the positive analysis fitting direction relative to DMSO as the negative control and baseline of activity. Using a type of enzyme reporter, loss-of-signal activity can be used to understand iodotyrosine deiodinase activity. To generalize the intended target to other relatable targets, this assay endpoint is annotated to the 'dehalogenase' intended target family, where the subfamily is 'iodotyrosine deiodinase'.
Human transthyretin (TTR) assay, developed at Great Lakes Toxicology and Ecology Division (GLTED) within the EPA's Center for Computational Toxicology and Exposure (CCTE), is designed to test the chemicals' ability to displace T4 from the TTR protein. TTR (0.125uM) is incubated in presence of test chemical for 2 hours during which disrupting chemicals displace ANSA from the TTR protein. Results read fluorescence at 380 excitation and 475 emission.
Turning to `O=C(Cl)C(F)(F)C(F)(F)C(F)(F)C(F)(F)C(F)(F)C(F)(F)C(F)(F)C(F)(F)F`, the call was inactive. In the case of `O=P(O)(O)CCC(F)(F)C(F)(F)C(F)(F)C(F)(F)C(F)(F)C(F)(F)C(F)(F)C(F)(F)F`, the AC50 (usually the concentration at which the activity in the assay is half-maximal) was 65.4 µM (active).

Turning to `N[C@@H](Cc1ccc(O)c([N+](=O)[O-])c1)C(=O)O`, the AC50 is 0.113 µM (active). For the compound `O=S(=O)(Cl)C(F)(F)C(F)(F)C(F)(F)C(F)(F)C(F)(F)C(F)(F)C(F)(F)C(F)(F)F`, the compound was classed as inactive. For the compound `O=C(O)C(F)(F)C(F)(F)C(F)(F)C(F)(F)C(F)(F)C(F)(F)C(F)(F)C(F)(F)Cl`, the AC50 was 38.9 µM (active). In the case of `O=C(O)C(F)(F)OC(F)(F)C(F)(F)OC(F)(F)C(F)(F)OC(F)(F)C(F)(F)C(F)(F)C(F)(F)F`, the AC50 is 93.8 µM (active). As to `O=S(=O)(O)C(F)(F)C(F)(F)C(F)(F)C(F)(F)C(F)(F)C(F)(F)C(F)(F)F`, the AC50 is 19.8 µM (active).

As for `O=C(O)CCC(F)(F)C(F)(F)C(F)(F)C(F)(F)C(F)(F)C(F)(F)C(F)(F)F`, the outcome was inactive. Regarding `O=C(O)C(F)(F)C(F)(F)C(F)(F)C(F)(F)C(F)(F)C(F)(F)C(F)(F)C(F)(F)C(F)(F)C(F)F`, the AC50 is 64.2 µM (active).
